What is called inhibition is the relative decrease from the control value, in per cent.

Structures are written as SMILES. Out of some 310,000 compounds screened, about 1,300 (0.42%) were called active. The sample as a whole holds a higher share of actives than the screen did. Unmarked numbers belong to inactive results. Rule as the data show it: active = inhibition above about 50%; inactive = the rest.

Data on 92 molecules can be found in PubChem BioAssay AID504441 (Broad Institute, 2011).

The target of the test is Dual specificity tyrosine-phosphorylation-regulated kinase 1A (Rattus norvegicus) (UniProt Q63470). Kind of test: inhibition of Dyrk1A kinase activity – biochemical, single point, plate reader, primary screen (AID 504441).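 Also: plate controls were vehicle with enzyme for no effect and no enzyme for full effect.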 To be noted: ADP-Glo luminescence, NFATc1 peptide, at 12.5 µM, stronger effect = higher value.
Turning to `Oc1cccc(CCc2ccccn2)c1`, the inhibition is 7.91%.
Next, `O=C1C(Cl)=C(Oc2ccccc2)C(=O)c2ccccc21`: 35.4%; `CCOC(=O)Cn1c(-c2cccnc2Cl)nc2ccccc21`: 80.1% (active).
Take `COc1ccccc1C(=O)Nn1c(-c2cccs2)nc2ccccc2c1=O`: the inhibition is 32.3%.
As for `COc1ccc(Oc2cn[nH]c2-c2ccc(OC)cc2O)cc1`, the figure is 11.8%; as for `CC(C)c1ccc(/C=C/C(=O)NNC(=O)c2cccnc2)cc1`, 11.1%; as for `Nc1nonc1-n1nnc(C(=O)N/N=C\c2ccncc2)c1CN1CCCCC1`, 77.4% (active).
As for `COc1ccc(C(=O)N(C)Cc2ccc(OC)c(OC)c2OC)cc1S(=O)(=O)N1CCOCC1`, the figure is -3.97%; as for `N#Cc1cccc(CN2CCC(=O)N(CCO)CC2)c1`, 12.9%; as for `CCN1C[C@@H]2[C@@H]3C(=O)N(Cc4ccccc4)C(=O)[C@@H]3[C@](C)(C1=O)N2C(=O)c1ccc(C(C)(C)C)cc1`, -5.8%.
On to `CC(=O)C1C(c2ccc(Cl)cc2)NC(=O)NC1(O)C(F)(F)F` (configuration not stated), for which the inhibition was 57.4% (active).
Next, `CC(C)C(=O)Nc1cccc(C(=O)Nc2ccc3c(c2)OCO3)c1`: -2.73%.
In the case of `Cc1ccc(-n2c(C)cc(/C=N/Nc3ccc([N+](=O)[O-])cn3)c2C)c(C)c1`, the inhibition is -4.85%.
In the case of `CCc1ccc(C(=O)C(C)OC(=O)CN2C(=O)NC3(CCCC3)C2=O)cc1` (configuration not stated), the inhibition is 0.139%.
As for `Cc1cc(/C=N/Nc2ccc([N+](=O)[O-])cn2)c(C)n1-c1cccc(C(=O)O)c1`, the figure is 50.2% (active); as for `O=C1C2C3C=CC(C3)C2C(=O)N1c1ncc([N+](=O)[O-])s1` (configuration not stated), -1.64%.
On to `CCOc1cc(/C=C2\SC(N3CCCCC3)=NC2=O)ccc1O`, for which the inhibition was 62.2% (active).
Consider `NC(=O)c1ncn([C@@H]2O[C@H](CN=C3NS(=O)(=O)c4ccccc43)[C@@H](O)[C@H]2O)n1`, for which the inhibition was 3.02%.
Turning to `NNC(=O)c1nnn(-c2nonc2N)c1CN1CCCC1`, the inhibition was 15.1%.
Next, `O=C(O)c1cc(Cl)c(Cl)cc1C(=O)Nc1cccc2ncccc12`: 31.9%; `CSc1ncnc2c1ncn2CC(=O)C1CCC2C3CCC4=CC(=O)CCC4(C)C3CCC12C` (configuration not stated): 5.41%; `O=C(Nc1cccc2ncccc12)c1ccc(-c2ccc(Cl)cc2Cl)o1`: 12.4%.
Next, `CC(=O)Nc1cccc(C(=O)OCC(=O)c2ccc3c(c2)OCO3)c1`: 69.4% (active); `O=C(Cc1ccc(Cl)c(Cl)c1)Nc1ccc(SC(F)F)cc1`: -0.116%.
On to `COc1cccc(C(=O)NNC(=O)/C=C/c2ccccc2)c1`, for which the inhibition is 59.9% (active).
As for `CCOc1cccc(/C=N/N2C(=O)CSC2=S)c1O`, the figure is 6.88%.
As for `O=C1C=C(NS(=O)(=O)c2ccccc2)C(=O)c2ccccc21`, the figure is 0.22%.
As for `CC(=O)Oc1cccc(C(=O)Nc2ccccc2NC(=O)c2cccc(OC(C)=O)c2)c1`, the figure is -0.37%.
Consider `O=C(NC1=CC(=O)c2ccccc2C1=O)c1ccccc1`, for which the inhibition was -0.529%.
As for `COc1cc2[nH]c(O)c(C=O)c2cc1OC`, the inhibition was 3.93%.
Take `O=C(Cc1ccc(Cl)cc1)c1ccccc1`: the inhibition was -1.54%.
Next, `O=C(NCC1(N2CCCCC2)CCCCC1)c1cccc(S(=O)(=O)Nc2ccccc2Cl)c1`: -5.86%; `CCOc1cc(/C=C2\SC(N3CCCC(C)C3)=NC2=O)ccc1O` (configuration not stated): 31.5%.
As for `O=c1c2ccccc2ncn1CCc1ccncc1`, the figure is 7.95%; as for `O=C1N=C(N2CCc3ccccc3C2)S/C1=C\c1ccc(O)cc1`, 70.6% (active).
As for `Cc1nc(Nc2ccccc2C)c2cnn(C)c2n1`, the figure is -5.25%; as for `CCC1([N+](=O)[O-])COC(c2ccc(C(C)C)cc2)OC1` (configuration not stated), -3.06%; as for `CCOc1ccc(CCNC(=O)CCc2nnc3ccc(N4CCCC4)nn23)cc1OCC`, 17.6%.
With `CCOC(=O)N(Cc1ccccc1)C1CC1`, the inhibition was -0.945%.
Next, `C[C@@H]1O[C@@H](OC[C@H]2O[C@@H](Oc3c(-c4ccc(O)cc4)oc4cc(O)cc(O)c4c3=O)[C@H](O)[C@@H](O)[C@@H]2O)[C@H](O)[C@H](O)[C@H]1O`: 66.5% (active).
Next, `COc1ccc(S(=O)(=O)N(C)C[C@@H]2Oc3ccc(NC(=O)Nc4c(C)noc4C)cc3C(=O)N([C@H](C)CO)C[C@@H]2C)cc1`: 1.82%; `CCOC(=O)C1C(c2ccc(O)cc2)NC(=O)NC1(O)C(F)(F)F` (configuration not stated): 2.32%.
Next, `Cc1cccc(NC(=S)N2CCC(C(=O)c3ccc(F)cc3)CC2)c1`: 10.4%; `Cc1nn(-c2ncccn2)c2c1C(=O)CC(C)(C)C2Br` (configuration not stated): 6.11%.
Turning to `CC(NC(=O)c1ccccc1)C(=O)OCC(=O)Nc1cccc(S(=O)(=O)N2CCCC2)c1` (configuration not stated), the inhibition was 1.68%.
For `CCOC(=O)COc1cc(OCC(=O)OCC)c2c(=O)cc(-c3ccccc3)oc2c1`, the inhibition is 0.414%.
Next, `CCOC(=O)Cn1c(=O)n(Cc2ccc(OC)cc2)c(=O)c2cccnc21`: 2.78%.
On to `O=[N+]([O-])c1ccccc1/C=N/n1c(COc2ccccc2)n[nH]c1=S`, for which the inhibition is -1.54%.
Next, `CCOCCCNC(=O)C(NC(=O)c1ccc(=O)[nH]c1)c1ccc(C)cc1` (configuration not stated): 4%.
As for `CCc1nnc(NC(=O)c2cc(S(=O)(=O)N3CCN(CC)CC3)ccc2Cl)s1`, the inhibition is 7.13%.
`OCC(O)C1OCOC(C(O)CO)C1O` (configuration not stated): the inhibition is -1.78%.
Next, `O=C1c2ccccc2C(=O)C1C(=O)C1CC1`: -4.93%.
In the case of `N#CC1=C(N)Oc2cc(N)ccc2C1c1ccccc1` (configuration not stated), the inhibition was 0.0153%.
As for `Cc1ccc(S(=O)(=O)N2C[C@@H]3CCCC[C@@H]3[C@@H](C)[C@H]2c2cn(Cc3ccccc3)c3ccc(F)cc23)cc1`, the figure is -0.552%; as for `Cc1nc(N)nc(SCc2ccc([N+](=O)[O-])cc2)c1N`, -3.28%.
As for `COc1ccc(NC(=O)CCN2C(=O)/C(=C/c3ccc4c(c3)OCO4)SC2=S)cc1`, the figure is -2.32%; as for `NS(=O)(=O)c1ccc(-c2ccc(/C=C3\SC(=O)NC3=O)o2)cc1`, 87.9% (active); as for `CCC1(C)COC(c2ccc(OC)c(OC)c2)OC1` (configuration not stated), 2.1%.
As for `CCOc1ccc(S(=O)(=O)N2CCN(C(=O)c3oc4ccccc4c3C)CC2)cc1`, the figure is 3.49%; as for `O=C(NN=Cc1ccccc1O)NN=Cc1ccccc1O`, 6.12%; as for `O=C(Nc1ccc2ccccc2c1[N+](=O)[O-])c1ccccc1`, 3.22%.
Take `CCc1n[nH]c(=S)n1/N=C/c1c[nH]c2ccc(Br)cc12`: the inhibition is 50.2% (active).
As for `CCc1cc2c(N3CCN(c4nnc(CC)s4)CC3)ncnc2s1`, the figure is 25.4%; as for `O=C(NN=CC=Cc1ccccc1)C(O)C(O)C(=O)NN=CC=Cc1ccccc1` (configuration not stated), 1.04%; as for `Nc1nc(SCc2ccc([N+](=O)[O-])cc2)c2ncn(C3OC(CO)C(O)C3O)c2n1` (configuration not stated), 56.9% (active).
For `COc1ccc2[nH]c(C)c(CCN(Cc3cccs3)C(=S)Nc3ccccc3OC)c2c1`, the inhibition is 57.4% (active).
Next, `O=C(OCCOc1ccccc1Cl)c1cc(S(=O)(=O)N2CCCCC2)ccc1N1CCOCC1`: -7.28%; `O=[N+]([O-])c1ccc(NS(=O)(=O)c2ccccc2)c(Cl)c1`: -7.67%.
With `CC(C)Sc1nc(N)nc2c1ncn2C1OC(CO)C(O)C1O` (configuration not stated), the inhibition is -4.63%.
In the case of `Cc1cccc(-c2nc(Nc3ccc(O)cc3)c3ccccc3n2)c1`, the inhibition was 62% (active).
For the molecule `c1coc(CNc2ncnc3ccccc23)c1`, the inhibition is 6.44%.
Take `Cc1nc2ccccc2nc1N/N=C/c1ccc(O)cc1O`: the inhibition is 9.74%.
On to `CCCN(C(=O)COC(=O)CNS(=O)(=O)c1ccc(NC(C)=O)cc1)C1CCS(=O)(=O)C1` (configuration not stated), for which the inhibition was 7.58%.
`CN(c1ccc(O)cc1)c1nc(-c2cccnc2)cs1`: the inhibition was 3.73%.
As for `CN1C(c2ccc(F)cc2)=CS/C1=C(/C#N)c1nnc2n1-c1ccccc1SC2`, the figure is -1.31%.
Next, `O=[N+]([O-])c1ccc(COc2ccccc2CN2CCOCC2)cc1`: 4.81%; `COc1c(O)cc2oc(-c3ccc(O)c(O)c3)cc(=O)c2c1O`: 50.5% (active); `COc1ccc(Cl)cc1C=CC=Nc1ccc(S(N)(=O)=O)cc1`: -0.507%.
As for `O=C(Nc1cccc(Br)c1)C1CC(=O)N(C2CCCC2)C1` (configuration not stated), the figure is -2.1%.
With `O=C(O)C(c1cccs1)C1(O)CCCCC1` (configuration not stated), the inhibition was 2.77%.
Next, `CCOCCCNC(=O)C(NC(=O)c1ccccc1O)c1ccccc1` (configuration not stated): 2.95%; `Nc1nonc1-n1nnc(C(=O)N/N=C/c2ccccc2O)c1CN1CCCC1`: 14.8%.
For the molecule `COc1ccc(OC)c(Cc2cnc3nc(N)nc(N)c3c2C)c1`, the inhibition was -1.98%.
Consider `O=C(NCC1CCCCC1)NCC1CCCCC1`, for which the inhibition is 7.91%.
As for `COc1ccc(-c2cc(=O)c3c(O)cc(O[C@@H]4O[C@H](CO[C@@H]5O[C@@H](C)[C@H](O)[C@@H](O)[C@H]5O)[C@@H](O)[C@H](O)[C@H]4O)cc3o2)cc1O`, the figure is -6.42%; as for `CC(=O)C1C(c2cccc(Oc3ccccc3)c2)NC(=O)NC1(O)C(F)(F)F` (configuration not stated), -5.37%.
Next, `O=C1/C(=C\c2ccc(O)cc2)CCC1CNc1ccc(Cl)cc1` (configuration not stated): 2.38%; `COc1cccc(C=CC(=O)C=CC=Cc2ccccc2)c1`: -2.98%; `O=C(c1cccc(S(=O)(=O)N2CCCCCC2)c1)N1CCN(Cc2ccccc2)CC1`: -0.662%.
Next, `CCN1CCC(O)(/C=C/c2ccc(C)cc2)C(C(=O)/C=C/c2ccc(C)cc2)C1` (configuration not stated): -5.12%; `CCOCCCNC(=O)C(NC(=O)c1ccc(=O)[nH]c1)c1ccc(Cl)cc1` (configuration not stated): 62.1% (active); `CCOC(=O)c1cccc(NC(=O)CCc2nnc3ccc(N4CCOCC4)nn23)c1`: 2.86%.
